Results filed as inconclusive are left out. Activity calls are given as the source filed them. Unless noted, calls come from the whole dose curve; as a rule, active = well fitted curve in the direction sought with a large enough effect in the repeat runs; inconclusive = weak or mixed curves; inactive = no such curve, though single readings can be large; an effect the other way counts as inactive or inconclusive.
How the values were obtained:
[1] = qHTS assay to identify small molecule antagonists of the glucocorticoid receptor (GR) signaling pathway - cell viability counter screen (AID 720693); note: nearly all actives have a fitted effect of over 55% in size
[2] = qHTS assay for identifying genotoxic compounds that show differential cytotoxicity against isogenic chicken DT40 cell lines with known DNA damage response pathways - wild type cell line (AID 743012); note: nearly all actives have a fitted effect of over 60% in size; note: potency is the fitted concentration of half-maximal effect
Procedure, shortened: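 Quantitative HTS on parental DT40 cells: 40 h compound treatment at 37 C/5% CO2, with viability then determined by CellTiter-Glo luminescence. Values serve as the DNA repair-proficient reference for differential cytotoxicity.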

[3] = qHTS assay for identifying genotoxic compounds that show differential cytotoxicity against isogenic chicken DT40 cell lines with known DNA damage response pathways - Rad54/Ku70 mutant cell line (AID 743015); note: nearly all actives have a fitted effect of over 60% in size; note: potency is the fitted concentration of half-maximal effect
[4] = qHTS assay to identify small molecule antagonists of the androgen receptor (AR) signaling pathway - cell viability counter screen (AID 743033; note: nearly all actives have a fitted effect of over 45% in size)
[5] = qHTS assay to identify small molecule antagonists of the androgen receptor (AR) signaling pathway using the MDA cell line - cell viability counter screen (AID 743041; note: nearly all actives have a fitted effect of over 45% in size)
Procedure, shortened: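 MDA-kb2 AR-luc cells (MMTV-luciferase, AR/GR responsive) treated with compounds plus R1881 agonist for 16 h at 37C. CellTiter-Fluor added at 15.5 h; fluorescence read after 30 min in the same wells.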

[6] = qHTS assay for identifying genotoxic compounds that show differential cytotoxicity against isogenic chicken DT40 cell lines with known DNA damage response pathways - Rev3 mutant cell line (AID 743014); note: nearly all actives have a fitted effect of over 55% in size; note: potency is the fitted concentration of half-maximal effect
[7] = biological target: Androgen receptor (Homo sapiens) (UniProt P10275); assay: qHTS assay to identify small molecule antagonists of the androgen receptor (AR) signaling pathway (AID 743035; active = well fitted inhibition curve with a large enough effect in the signal ratio in the repeat runs, not every such curve was filed as active; the % refers to the signal ratio; note: potency is the fitted concentration of half-maximal effect)
Chain of Androgen receptor (Homo sapiens) (P10275 whole entry, looked up): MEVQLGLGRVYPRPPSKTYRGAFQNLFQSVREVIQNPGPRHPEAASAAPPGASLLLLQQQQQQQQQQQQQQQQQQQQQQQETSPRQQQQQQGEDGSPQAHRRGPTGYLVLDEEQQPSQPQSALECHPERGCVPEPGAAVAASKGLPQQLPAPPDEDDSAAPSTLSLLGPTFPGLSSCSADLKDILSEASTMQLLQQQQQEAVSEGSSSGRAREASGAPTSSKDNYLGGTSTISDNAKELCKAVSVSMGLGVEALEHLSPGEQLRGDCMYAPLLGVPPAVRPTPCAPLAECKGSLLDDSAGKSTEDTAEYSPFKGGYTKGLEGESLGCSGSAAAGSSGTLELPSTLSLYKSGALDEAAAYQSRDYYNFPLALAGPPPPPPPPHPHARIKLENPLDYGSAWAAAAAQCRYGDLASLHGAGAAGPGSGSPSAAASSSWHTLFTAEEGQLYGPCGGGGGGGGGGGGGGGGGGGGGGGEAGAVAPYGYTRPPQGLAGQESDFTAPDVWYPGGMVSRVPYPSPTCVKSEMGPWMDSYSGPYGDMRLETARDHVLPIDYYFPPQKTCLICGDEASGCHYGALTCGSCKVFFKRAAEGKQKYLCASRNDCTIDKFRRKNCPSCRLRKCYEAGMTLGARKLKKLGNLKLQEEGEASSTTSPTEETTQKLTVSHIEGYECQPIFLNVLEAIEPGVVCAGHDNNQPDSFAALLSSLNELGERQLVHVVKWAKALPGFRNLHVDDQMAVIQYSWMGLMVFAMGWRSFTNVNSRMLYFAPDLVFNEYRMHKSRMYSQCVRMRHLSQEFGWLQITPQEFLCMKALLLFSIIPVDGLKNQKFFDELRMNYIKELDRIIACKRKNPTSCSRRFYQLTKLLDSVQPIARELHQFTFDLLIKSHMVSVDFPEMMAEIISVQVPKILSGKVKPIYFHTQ
Procedure, shortened: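 Cell line: GeneBLAzer AR-UAS-bla GripTite (HEK293). Stimulus: R1881 added after compound. Exposure: 16 h, 37C, 5% CO2. Readout: LiveBLAzer B/G FRET fluorescence after 2 h at room temperature.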

[8] = biological target: Androgen receptor (Homo sapiens) (UniProt P10275); assay: qHTS assay to identify small molecule agonists of the androgen receptor (AR) signaling pathway (AID 743036; active = well fitted activation curve with a large enough effect in the signal ratio in the repeat runs, with a control signal flat, not every such curve was filed as active; the % refers to the signal ratio)
Procedure, shortened: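 Agonist activity was scored by beta-lactamase reporter fluorescence in stably transfected HEK293 cells exposed to compounds for 16 h at 37C and 5% CO2. Substrate loading took 2 h at room temperature.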

[9] = biological target: Androgen receptor (Homo sapiens) (UniProt P10275); assay: qHTS assay to identify small molecule agonists of the androgen receptor (AR) signaling pathway using the MDA cell line (AID 743040; note: nearly all actives have a fitted effect of over 20% in size)
Procedure, shortened: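 MDA-kb2 breast carcinoma cells carrying MMTV-luciferase (responsive to AR and GR), plated 5 h then treated 16 h with compounds at 37C, 0% CO2. Read-out was ONE-Glo luminescence after 30 min at room temperature.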

[10] = biological target: Androgen receptor (Homo sapiens) (UniProt P10275); assay: qHTS assay to identify small molecule antagonists of the androgen receptor (AR) signaling pathway using the MDA cell line (AID 743042; note: nearly all actives have a fitted effect of over 55% in size)
Procedure, shortened: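 MDA-kb2 breast carcinoma cells carrying MMTV-luciferase (AR/GR responsive) were co-treated with compounds and the agonist R1881 for 16 h at 37C. Inhibition read as ONE-Glo luminescence; CellTiter-Fluor fluorescence measured in parallel for cytotoxicity.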

Measured: Potency

CCCCOC(=O)c1ccccc1C(=O)OCC(CC)CCCC (stereo not given)
inactive: [1] | [2] | [3] | [4] | [5]

N=C(N=C(N)N)N1CCOCC1
inactive: [1] | [2] | [3] | [4] | [5]

CN(C)CCCNCCCN
inactive: [1] | [2] | [4] | [5]

O=C(O)C1CCC(C(=O)O)CC1 (stereo not given)
inactive: [1]
active: [6] 60.9 µM | [3] 68.4 µM

CNCC[C@@H](Oc1ccccc1C)c1ccccc1
active: [2] 16.8 µM | [3] 29.8 µM
inactive: [1] | [4] | [7] | [8] | [9]

O=C(O)[C@@H]1[C@H]2C[C@H]3c4[nH]c5ccccc5c4CCN3C[C@@H]2CC[C@@H]1O
not listed: [2] | [3] | [8]
inactive: all other assays above

CCCCc1cc2ccccc2c(OCCN(C)C)n1
inactive: [1] | [4] | [5]
active: [2] 6.39 µM | [6] 9.02 µM

CC(C)(C)C1CCCCC1O (stereo not given)
inactive: [1] | [6] | [3] | [4] | [5]

CC(=O)N(O)CCCCCNC(=O)CCC(=O)N(O)CCCCCNC(=O)CCC(=O)N(O)CCCCCN
inactive: [1] | [6] | [3] | [4] | [8] | [9]

O=C=NC1CCC(CC2CCC(N=C=O)CC2)CC1 (stereo not given)
inactive: [1] | [4]
active: [6] 54.5 µM

CC1=CCC(C(C)C)C=C1 (stereo not given)
inactive: [1] | [2] | [4]

O=CNc1ccccc1
inactive: [1] | [2] | [3] | [4] | [5]

CC(C)c1ccc2c(C(C)C)cc(C(C)C)c(S(=O)(=O)O)c2c1
not listed: [2] | [8]
inactive: all other assays above

CCN1CCC[C@H]1CNC(=O)c1c(OC)ccc(Br)c1OC
inactive: [1] | [2] | [3] | [4] | [5]

O=C(Nc1ccccc1)OCC(CN1CCCCC1)OC(=O)Nc1ccccc1 (stereo not given)
inactive: [1] | [2] | [6] | [4] | [5]

CC[C@H](C)[C@H](N)C(=O)O
inactive: [1] | [2] | [3] | [4] | [5]

CCN(CC)CCOC(=O)C1(c2ccccc2)CCCC1
active: [2] 26.6 µM | [3] 23.7 µM
not listed: [5] | [6]
inactive: all other assays above

CC(=O)/C=C/C1C(C)=CCCC1(C)C (stereo not given)
inactive: [1] | [6] | [3] | [5]

CCN(CC)CCNC(C(=O)OCCC(C)C)c1ccccc1 (stereo not given)
active: [2] 26.6 µM
inactive: [1] | [4] | [5]

OCC1CC2CC1C1CCC(CO)C21 (stereo not given)
inactive: [1] | [4]
active: [6] 54.5 µM

O=S(=O)(O)c1ccc(O)c2ncccc12
inactive: [1] | [6] | [3] | [4] | [5]

COC(Cc1ccccc1)OC
inactive: [1] | [6] | [3] | [4]

C=CC(=O)OCCOC(=O)CCC(=O)O
inactive: [1] | [6] | [3] | [4] | [5]

Cc1occc1S
inactive: [1] | [4] | [5]
active: [2] 54.5 µM | [6] 61.1 µM

CCN(CCO)CCCC(C)Nc1ccnc2cc(Cl)ccc12 (stereo not given)
active: [2] 29.8 µM | [6] 23.7 µM
inactive: [1] | [4] | [5]

CCOc1cc(OCC)c(C(=O)CCC(=O)O)cc1OCC
inactive: [1] | [2] | [3] | [4]

Cc1cccc(OCCOc2cccc(C)c2)c1
inactive: [1] | [2] | [4] | [5]

COc1ccc2[nH]c(S(=O)Cc3ncc(C)c(OC)c3C)nc2n1 (stereo not given)
active: [2] 29.8 µM | [3] 29.8 µM
inactive: [1] | [4] | [5]

Oc1ccc2c(c1)OCO2
inactive: [1] | [4] | [5]
active: [2] 54 µM | [6] 54 µM

CCN(CC)CCc1nc(-c2ccccc2)no1
inactive: [1] | [2] | [3] | [4] | [5]

Cc1cc(NC(=O)C(=O)O)cc(C)c1Oc1ccc(O)c2c1CCC2
not listed: [6]
inactive: all other assays above

CCOC(=O)C1=C(C)NC(C)=C(C(=O)OC)C1c1cccc([N+](=O)[O-])c1 (stereo not given)
inactive: [1] | [4] | [5]
active: [2] 26.6 µM | [3] 26.6 µM

CC(C)c1ccccc1C(C)C
inactive: [1] | [2] | [6] | [4] | [5]

CCOc1nc2cccc(C(=O)O)c2n1Cc1ccc(-c2ccccc2-c2nn[nH]n2)cc1
inactive: [7] | [8]

CC(C)(C)c1cc(O)c(C(C)(C)C)cc1O
inactive: [8]
active: [7] 43.6 µM

From PubChem BioAssay (Tox21)
